# The supplement of paper PMC9694430
# What was measured:
# Assay in all cases: thermal shift delta Tm vs DMSO control; higher = stronger stabilization (binding)
# Conditions in all cases: 12.5 µM; protein concentration 2 µM
# LOC_OS01G57100-cb003 = system: LOC_OS01G57100-cb003
# Outline: (§1)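 Purified, E. coli-expressed rice kinase domain constructs were tested by differential scanning fluorimetry in 96-well plates: 19.5 μl of 2 μM kinase in 100 mM potassium phosphate pH 7.5, 150 mM NaCl, 10% glycerol, 5 × SYPRO Orange, plus compound in DMSO. Fluorescence was read from 25°C to 95°C at 0.05°C/s. Melting temperatures came from Boltzmann fits, and the shift is the triplicate mean relative to protein with DMSO alone.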
# LOC_OS01G60330-cb001 = system: LOC_OS01G60330-cb001
# Outline: as §1
# LOC_OS01G60700-cb002 = system: LOC_OS01G60700-cb002
# Outline: as §1
# LOC_OS01G63280-cb003 = system: LOC_OS01G63280-cb003
# Outline: as §1
# LOC_OS01G67340-cb003 = system: LOC_OS01G67340-cb003
# Outline: as §1
# LOC_OS01G70970-cb002 = system: LOC_OS01G70970-cb002
# Outline: as §1
# LOC_OS02G07810-cb001 = system: LOC_OS02G07810-cb001
# Outline: as §1
# LOC_OS02G08530-cb003 = system: LOC_OS02G08530-cb003
# Outline: as §1
# LOC_OS02G14120-cb001 = system: LOC_OS02G14120-cb001
# Outline: as §1
# LOC_OS02G17970-cb001 = system: LOC_OS02G17970-cb001
# Outline: as §1
# LOC_OS02G45750-cb003 = system: LOC_OS02G45750-cb003
# Outline: as §1
# LOC_OS02G54510-cb004 = system: LOC_OS02G54510-cb004
# Outline: as §1
# LOC_OS03G04050-cb001 = system: LOC_OS03G04050-cb001
# Outline: as §1
# LOC_OS03G12390-cb001 = system: LOC_OS03G12390-cb001
# Outline: as §1
# LOC_OS03G27990-cb004 = system: LOC_OS03G27990-cb004
# Outline: as §1
# LOC_OS03G50450-cb001 = system: LOC_OS03G50450-cb001
# Outline: as §1
# LOC_OS03G50810-cb003 = system: LOC_OS03G50810-cb003
# Outline: as §1
# LOC_OS04G35114-cb001 = system: LOC_OS04G35114-cb001
# Outline: as §1
# LOC_OS04G38480-cb003 = system: T1, LOC_OS04G38480-cb003
# T1 sequence (whole entry): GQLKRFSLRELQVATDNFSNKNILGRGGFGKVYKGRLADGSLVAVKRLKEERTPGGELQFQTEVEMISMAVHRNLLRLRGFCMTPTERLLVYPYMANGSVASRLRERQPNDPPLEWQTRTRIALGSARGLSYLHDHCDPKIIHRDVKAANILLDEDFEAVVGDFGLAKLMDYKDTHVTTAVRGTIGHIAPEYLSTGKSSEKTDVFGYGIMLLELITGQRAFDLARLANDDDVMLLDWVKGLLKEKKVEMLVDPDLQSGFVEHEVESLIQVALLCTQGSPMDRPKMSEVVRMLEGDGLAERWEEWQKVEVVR
# Outline: as §1
# LOC_OS04G41100-cb001 = system: T2, LOC_OS04G41100-cb001
# T2 sequence (whole entry): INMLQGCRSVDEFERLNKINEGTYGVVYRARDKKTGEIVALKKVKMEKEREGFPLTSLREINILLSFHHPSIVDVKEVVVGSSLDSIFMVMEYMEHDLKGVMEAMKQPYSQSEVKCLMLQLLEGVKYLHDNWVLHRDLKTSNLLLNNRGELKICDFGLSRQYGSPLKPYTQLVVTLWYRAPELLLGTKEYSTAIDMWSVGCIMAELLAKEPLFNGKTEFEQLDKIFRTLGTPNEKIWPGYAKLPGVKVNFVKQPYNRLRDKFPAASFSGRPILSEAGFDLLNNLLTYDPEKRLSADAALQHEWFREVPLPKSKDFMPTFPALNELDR
# Outline: as §1
SMILES,thermal shift delta Tm (LOC_OS01G57100-cb003) [°C],thermal shift delta Tm (LOC_OS01G60330-cb001) [°C],thermal shift delta Tm (LOC_OS01G60700-cb002) [°C],thermal shift delta Tm (LOC_OS01G63280-cb003) [°C],thermal shift delta Tm (LOC_OS01G67340-cb003) [°C],thermal shift delta Tm (LOC_OS01G70970-cb002) [°C],thermal shift delta Tm (LOC_OS02G07810-cb001) [°C],thermal shift delta Tm (LOC_OS02G08530-cb003) [°C],thermal shift delta Tm (LOC_OS02G14120-cb001) [°C],thermal shift delta Tm (LOC_OS02G17970-cb001) [°C],thermal shift delta Tm (LOC_OS02G45750-cb003) [°C],thermal shift delta Tm (LOC_OS02G54510-cb004) [°C],thermal shift delta Tm (LOC_OS03G04050-cb001) [°C],thermal shift delta Tm (LOC_OS03G12390-cb001) [°C],thermal shift delta Tm (LOC_OS03G27990-cb004) [°C],thermal shift delta Tm (LOC_OS03G50450-cb001) [°C],thermal shift delta Tm (LOC_OS03G50810-cb003) [°C],thermal shift delta Tm (LOC_OS04G35114-cb001) [°C],thermal shift delta Tm (LOC_OS04G38480-cb003) [°C],thermal shift delta Tm (LOC_OS04G41100-cb001) [°C]
COc1cc(-c2cc(-c3ccc(N4CCNCC4)cc3)cnc2C)cc(OC)c1OC,-0.02,1.13,0.16,-0.05,0.51,0.29,0.05,0.49,1.25,0.44,2.4,0.19,0.41,-0.01,0.29,0.65,0.51,2.27,1.94,0.29
CN1CCN(c2ccc(C(=O)Nc3n[nH]c4ccc(Cc5cc(F)cc(F)c5)cc34)c(NC3CCOCC3)c2)CC1 [Entrectinib (RXDX-101)],0.09,4.04,0.42,-0.06,0.57,1.01,0.27,3.95,5.28,0.09,8.16,1.58,0.06,2.99,0.44,0.86,7.06,7.44,2.7,0.77
C[C@@H](Oc1ccc2[nH]nc(/C=C/c3cnn(CCO)c3)c2c1)c1c(Cl)cncc1Cl,2.21,7.79,0.64,7.65,12.6,12.2,0.37,5.56,15,-0.09,13.1,7.93,0.05,10.5,9.48,6.65,6.58,12.3,5.56,1.48
CCc1cc(Nc2nccc(-c3c(-c4ccc(OC)c(C(=O)Nc5c(F)cccc5F)c4)nc4ccccn34)n2)c(OC)cc1N1CCC(N2CCN(S(C)(=O)=O)CC2)CC1,1.35,0.65,1.19,0.43,0.06,0.26,0.77,0.82,0.04,0.47,-0.02,0.08,0.66,0.08,0.49,0.27,0.2,0.36,0.7,0.67
C[C@@H](Oc1cc(-n2cnc3ccc(CN4CCN(C)CC4)cc32)sc1C(N)=O)c1ccccc1C(F)(F)F,0.34,0.7,0.72,0.17,0.69,0.44,1.22,3.01,-0.04,0.25,0.36,-0.15,0.2,-0.35,-0.09,-0.03,0.55,2.11,0.27,0.39
N#CC1(c2ccc(NC(=O)c3cccnc3NCc3ccncc3)cc2)CCCC1 [Apatinib],1.62,0.33,0.74,5.6,0.6,0.01,1.02,0.96,0.6,-0.16,0.45,1.36,0.07,-0.19,0.11,0.69,0.22,0.72,0.83,0.11
C[C@@H](N)c1ccc(C(=O)Nc2ccnc3[nH]ccc23)cc1,0.44,1.35,0.79,0.61,0.47,0.39,0.79,0.76,4,1.28,1.52,0.39,0.7,0.27,0.76,0.85,0.77,1.23,2.01,0.85
"CC(C)(O)CNc1ncc(-c2ccnc(Nc3ccncc3)n2)c(CC2CC2)n1 [VPS34 inhibitor 1 (Compound 19, PIK-III analogue)]",1.59,0.38,0.34,0.12,-0.02,0.5,-0.03,0.85,4.52,0.28,2.27,0.29,0.5,0.77,0.32,0.37,0.9,1.51,1.97,0.43
CS(=O)(=O)c1ccc(-c2cnc(N)c(C(=O)Nc3ccccc3)n2)cc1,0.59,1.29,0.17,0.26,0.52,1.04,0.54,0.71,-0.32,-0.36,4.49,0.26,0.2,0.62,0.7,0.18,0.94,3.32,1.11,0.38
CCc1ccc(/C=C2/SC(=S)NC2=O)cc1,3.2,1.11,2.87,0.27,0.34,1.39,1.4,1.74,1.62,1.54,-0.48,0.83,1.24,1.18,0.83,0.26,0.48,1.2,1.19,0.36
COc1cc2nccc(Oc3ccc(NC(=O)C4(C(=O)Nc5ccc(F)cc5)CC4)cc3)c2cc1OC [Cabozantinib malate (XL184)],1.34,0.89,1.35,0.47,0.53,0.57,1.09,1.12,0.46,0.98,0.86,0.27,0.7,0.1,0.34,0.45,0.59,0.52,1.59,0.69
CN(C)C/C=C/C(=O)Nc1cc2c(Nc3ccc(F)c(Cl)c3)ncnc2cc1O[C@H]1CCOC1 [Afatinib (BIBW2992) Dimaleate],0.18,1.16,1.57,1,0.71,-0.12,0.8,1.12,2.75,1.68,1.42,0.08,0.35,2.3,1.68,0.41,1.38,5.35,2.08,0.45
